Assay outcomes from PubChem.
Shown are actives, neighbours in structure and some others; about 5.4% of the full set was active somewhere.
Gal4-VP16 FLuc: Gal4-VP16 reporter inhibition counter-screen; Drosophila S2 Gal4-VP16 UAS-luciferase, luminescence, 20 h; Potency, µM (highest dose often 53.6 µM), hits mostly inhibitors; 310,000 compounds, 3.5% hits; AID 2546;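 further: Gal4-VP16 expression switched on by copper sulfate through the metallothionein promoter; nearly all actives have a fitted effect of over 50% in size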
CtBP-E1A inh: blocks the CtBP interaction with E1A. AlphaScreen GST-E1A/His-CtBP binding, 1536-well; active compounds read low. activity change, % (concentration not given with the values). 340,000 compounds, 0.49% hits. AID 651724; in the data active means activity change below about -65%; inconclusive means mostly about -30% to -63%
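Homogeneous bead-based format: GST-tagged E1A captured on glutathione donor beads, His-tagged CtBP on nickel acceptor beads; compounds precede bead addition by 2 h at 37 °C.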
Six1-Eya2 blk: blocks human Six1 binding to Eya2; Q15475+O00167; AlphaScreen GST-Six1/His-Eya2 binding, biochemical; active compounds read low; activity change, % (test concentration not listed); 360,000 compounds, 0.56% hits; AID 651725; in the data active means activity change below about -65%; inconclusive means mostly about -30% to -63%
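Homogeneous AlphaScreen proximity assay pairing GST-Six1 with His-tagged Eya2 (added as 5X mix: 250 nM and 500 nM) in 50 mM Tris pH 8.0, 300 mM NaCl, 1 mM TCEP. Glutathione donor and nickel acceptor beads; 1 h, 37 °C, dark.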
p53 reactivation: restores transcriptional activity of mutant p53; H1299 p53-A138V BP100-luciferase reporter, luminescence, 24 h; Potency, µM (top dose mostly 92.2 µM), hits mostly activators; 320,000 compounds, 0.063% hits; AID 504706; further: nearly all actives have a fitted effect of over 45% in size
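H1299 (p53-null), stable ts p53-A138V + BP100-Luc; 1000 cells/well, Opti-MEM/10% FBS; cpd 4 pt, 1:5; 24 h, 37 deg C, 5% CO2; detection reagent 10 min RT; luminescence.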
RORg inh: blocks mouse ROR gamma transcriptional activity; P51450; Drosophila S2 Gal4-RORgamma UAS-luciferase reporter, 20 h; Potency, µM (series often up to 53.6 µM), actives largely listed as inhibitors; 310,000 compounds, 5.4% hits; AID 2551; further: nearly all actives have a fitted effect of over 60% in size
Target sequence (P51450 whole entry, looked up, the tested form may be a part): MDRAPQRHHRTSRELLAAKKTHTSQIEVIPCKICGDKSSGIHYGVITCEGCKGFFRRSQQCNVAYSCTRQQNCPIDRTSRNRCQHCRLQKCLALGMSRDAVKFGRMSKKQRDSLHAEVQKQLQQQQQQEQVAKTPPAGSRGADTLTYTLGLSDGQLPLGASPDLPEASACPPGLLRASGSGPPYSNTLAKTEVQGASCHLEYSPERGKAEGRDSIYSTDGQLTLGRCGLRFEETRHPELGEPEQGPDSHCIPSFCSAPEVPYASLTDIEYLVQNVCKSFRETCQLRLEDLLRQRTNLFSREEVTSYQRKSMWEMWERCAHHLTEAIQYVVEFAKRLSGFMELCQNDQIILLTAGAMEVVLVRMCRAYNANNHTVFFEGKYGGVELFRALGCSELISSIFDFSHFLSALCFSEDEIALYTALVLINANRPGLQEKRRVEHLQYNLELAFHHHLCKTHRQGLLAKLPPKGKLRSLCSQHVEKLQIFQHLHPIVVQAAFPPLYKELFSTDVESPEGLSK
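Stably transfected Drosophila Schneider cells are the test system, with ROR gamma fused to Gal4 and luciferase under UAS control; luminescence is read after 20 hr of 700 uM copper sulfate induction at ambient temperature.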
Large screens that a line does not name were inactive. Unless noted, the call rests on the fitted dose curve; in most records, active means well fitted curve in the direction sought with a large enough effect; inconclusive means small, poorly fitted or top-dose-only effect, or another doubt; inactive means no such curve, though single readings can be large; an effect the other way counts as inactive or inconclusive.

CN1C(=O)Cc2cc(S(=O)(=O)N3CCN(c4cccc(Cl)c4)CC3)ccc21	none
COC(=O)c1ccc(COc2ccc(/C=N/NC(N)=S)cc2)o1	Gal4-VP16 FLuc inconclusive, RORg inh 11.2µM
Cc1ccn2c(NCc3ccccc3)c(-c3cccs3)nc2c1	Gal4-VP16 FLuc inconclusive, RORg inh 14.1µM
CCn1c(C)nc2cc(C(=O)NNC(=S)Nc3ccccc3OC)ccc21	RORg inh 13µM
Cc1ccc(S(=O)(=O)NCC2NCCc3ccccc32)cc1 (configuration not stated)	RORg inh 18µM
CCN(CC)C(=O)[C@H]1C[C@H](CC(=O)NCCCOC)C(=O)N2CCc3c([nH]c4cc(CCC(=O)N(C)C)ccc34)[C@]12C	none (no result: Gal4-VP16 FLuc, RORg inh)
COc1ccc(/C=C2/SC(=S)N(CCC(=O)N3CCN(C)CC3)C2=O)cc1	RORg inh 10µM
CCSc1nc2ccccc2n1C(=O)/C=C\c1ccc(OC)c(OC)c1	Gal4-VP16 FLuc 10µM, RORg inh 10µM
Cc1cc(NC(=O)CSc2ncnc3ccccc23)no1	RORg inh 7.9µM
CC(C)NC(=S)N/N=C/c1cc(Br)ccc1O	Gal4-VP16 FLuc 4.5µM, CtBP-E1A inh -89, Six1-Eya2 blk -82, RORg inh 5µM
Cn1cc(Br)c(C(=O)Nc2sc3c(c2C(N)=O)CCC3)n1	CtBP-E1A inh -79, Six1-Eya2 blk -71
COc1cc(NC(=O)CSc2ncnc3c2cnn3Cc2ccccc2)cc(OC)c1	none
COc1cc2c(cc1NC(=O)COC(=O)[C@@H](NS(=O)(=O)c1cccc(Cl)c1)C(C)C)oc1ccccc12	Gal4-VP16 FLuc 11µM, RORg inh 13µM
COC(=O)C1=C(C)N(Cc2ccco2)C(=O)C1	RORg inh 10µM
COc1ccc(C(=O)CC(=O)C(=O)Nc2ccccc2)cc1	Gal4-VP16 FLuc inconclusive, RORg inh inconclusive
Oc1ccc2c(c1)OCO2	none (no result: CtBP-E1A inh, Six1-Eya2 blk, p53 reactivation)
O=c1cc(-c2cccs2)oc2ccc(Cl)cc12	p53 reactivation inconclusive
Cc1nc(C)c(C(=O)NNS(=O)(=O)c2ccc3ccccc3c2)s1	Gal4-VP16 FLuc 1µM, RORg inh inconclusive
CCOC(=O)OCC1OC(c2cc(C)cc(C)c2)C=CC1OC(=O)OCC (configuration not stated)	none (no result: CtBP-E1A inh, Six1-Eya2 blk, p53 reactivation)
Cc1csc(NC(=O)CSCC(=O)O)c1-c1nc2ccccc2s1	Gal4-VP16 FLuc 8.9µM, Six1-Eya2 blk inconclusive
Cc1cccc(NC(=O)c2cc3ccccc3o2)c1	Gal4-VP16 FLuc 6.3µM, p53 reactivation inconclusive
CN(C)C=O	none (no result: CtBP-E1A inh, Six1-Eya2 blk, p53 reactivation)
O=C(NCc1ccc(F)cc1)N1[C@H]2CC[C@@H]1C=C(c1ccc(F)cc1OCc1ccccc1)C2	none (no result: Gal4-VP16 FLuc, p53 reactivation, RORg inh)
Cc1cc(OCC(=O)NC2CC(C)(C)NC(C)(C)C2)c2c(C)cc(=O)oc2c1	none
Cc1cc(NS(=O)(=O)c2ccc(Nc3nc(-c4sc(N)nc4C)cs3)cc2)no1	CtBP-E1A inh -90, Six1-Eya2 blk -91
C[C@@H](C(=O)NCc1ccc(S(C)(=O)=O)cc1)[C@H]1C[C@]1(C)[C@H](NC(=O)OCc1ccccc1)c1ccccc1	RORg inh 8.91µM
CCOc1ccc2c(c1)n([O-])c1c([n+]2=O)CCCC1	Gal4-VP16 FLuc inconclusive, RORg inh 13µM
Cc1cccc(NC(=O)c2nc[nH]c2C(=O)Nc2ccccc2[N+](=O)[O-])c1	Gal4-VP16 FLuc 5.6µM, RORg inh 4.5µM (no result: CtBP-E1A inh)
CN(Cc1nc2ccccc2n1C)c1ccccc1	Gal4-VP16 FLuc inconclusive, RORg inh 11µM (no result: p53 reactivation)
CCN(c1ccccc1)S(=O)(=O)c1ccc(C(=O)Nc2ccncc2)cc1	none (no result: Gal4-VP16 FLuc, RORg inh)
S=c1[nH]nc(-c2ccc3ccccc3n2)n1-c1cc(Cl)cc(Cl)c1	Gal4-VP16 FLuc 2.2µM, RORg inh 0.79µM
COC(=O)c1sccc1NC(=O)Nc1cccc(F)c1	RORg inh inconclusive
CCOC(=O)c1cnc2c(-c3ccccc3)c(C)nn2c1N	none
O=C(NC(=S)Nc1ccc(S(=O)(=O)Nc2nccs2)cc1)c1ccc(Br)o1	none (no result: CtBP-E1A inh)
CCOC(=O)c1ccc(NC(=S)N2CCSC2c2ccc(Cl)cc2)cc1 (configuration not stated)	Gal4-VP16 FLuc inconclusive, RORg inh 14µM
CC1CN(C(=S)Nc2cccc(Cl)c2)CC(C)O1 (configuration not stated)	Gal4-VP16 FLuc inconclusive, RORg inh inconclusive
Cn1c(=O)[nH]c(=O)c2c1nc(N1CCCCC1)n2C/C=N/NC(=O)c1cc(Br)ccc1O	Gal4-VP16 FLuc inconclusive, CtBP-E1A inh inconclusive, RORg inh 13µM
